For 38 compounds, ΔTm results are on record in ChEMBL document CHEMBL5308504, “Tm Shift (DSF) assay results for EUbOPEN Chemogenomics Library” (2023).

Test [1] has as its target Bromodomain-containing protein 4 (Homo sapiens) (UniProt O60885). Particulars: Compound concentration 20.0 uM, Protein concentration 2.0 uM, Result type QC Liability.
Test [2] deals with T1, Transcription intermediary factor 1-alpha (Homo sapiens) (UniProt O15164).
T1 sequence (whole entry): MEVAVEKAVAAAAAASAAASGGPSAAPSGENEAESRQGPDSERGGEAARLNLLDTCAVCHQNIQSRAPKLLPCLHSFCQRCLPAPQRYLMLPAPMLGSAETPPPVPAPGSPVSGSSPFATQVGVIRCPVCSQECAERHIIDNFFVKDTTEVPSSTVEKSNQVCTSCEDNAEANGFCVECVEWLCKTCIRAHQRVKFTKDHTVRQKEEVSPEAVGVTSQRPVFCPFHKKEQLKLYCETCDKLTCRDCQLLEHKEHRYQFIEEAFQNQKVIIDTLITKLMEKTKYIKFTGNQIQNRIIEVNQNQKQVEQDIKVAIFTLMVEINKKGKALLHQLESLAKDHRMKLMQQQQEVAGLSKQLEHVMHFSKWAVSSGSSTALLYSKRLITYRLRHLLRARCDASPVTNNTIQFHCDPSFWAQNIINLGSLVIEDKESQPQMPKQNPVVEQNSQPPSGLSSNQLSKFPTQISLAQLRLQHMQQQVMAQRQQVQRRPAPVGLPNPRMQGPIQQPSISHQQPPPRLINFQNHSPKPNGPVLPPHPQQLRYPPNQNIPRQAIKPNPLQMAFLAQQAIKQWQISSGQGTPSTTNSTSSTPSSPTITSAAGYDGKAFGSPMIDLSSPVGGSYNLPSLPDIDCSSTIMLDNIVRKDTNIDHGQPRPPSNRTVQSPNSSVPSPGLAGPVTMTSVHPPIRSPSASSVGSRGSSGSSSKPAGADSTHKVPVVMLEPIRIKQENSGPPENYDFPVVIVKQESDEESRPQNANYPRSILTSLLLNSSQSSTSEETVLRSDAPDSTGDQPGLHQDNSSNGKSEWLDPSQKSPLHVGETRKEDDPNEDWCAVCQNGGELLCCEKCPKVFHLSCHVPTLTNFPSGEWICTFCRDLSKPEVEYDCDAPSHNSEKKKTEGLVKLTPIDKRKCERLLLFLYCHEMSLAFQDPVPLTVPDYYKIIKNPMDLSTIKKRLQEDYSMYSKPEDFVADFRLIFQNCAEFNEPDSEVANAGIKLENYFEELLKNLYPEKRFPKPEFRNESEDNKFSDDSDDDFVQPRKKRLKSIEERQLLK
Particulars: Compound concentration 20.0 uM, Protein concentration 2.0 uM, Result type QC Liability.

Several values for one entry are separate records, joined by “and”; a condition that tells them apart may be missing. Identical values can stand only once.

For `O=C(O)/C=C/c1ccc(Cn2ccnc2)cc1`, the results for the ΔTm in test [1] and in test [2] were -0.17 °C and -0.33 °C, respectively.
For `COc1cc2ncnc(Nc3ccc4c(cnn4Cc4ccccc4)c3)c2cc1OC` the same measures were -0.65 °C and -2.15 °C.
The corresponding values for `Cc1nn(-c2nc3ccc(Cl)c(Cl)c3[nH]2)c(O)c1C1OC(=O)c2ccccc21` (stereo unspecified) are -4.43 °C and -1.16 °C.
The corresponding values for `O=C1COc2cc(C(=O)N(Cc3ccc(C(=O)Nc4ccncn4)cc3)C3CC3)ccc2N1` are 0.06 °C and -2.92 °C.
With `CN(C)C(=O)Cn1cc(-c2ccc(-c3nnc4ccccn34)cc2)cn1`, the ΔTm in test [1] was -1.96 °C; in test [2], 0.35 °C.
As to `CCc1nc(-c2cccc(C)c2)c(-c2ccncc2)s1`, the results for the ΔTm in test [1] and in test [2] were 0.55 °C and -3.01 °C, respectively.
As for `CCc1ccc(-c2ncn(CC3(F)CCN(C)CC3)c2-c2ccnc3[nH]ccc23)nc1`, the values for the ΔTm in test [1] and in test [2] were -2.66 °C and -2.61 °C, respectively.
The corresponding values for `COc1cc(F)ccc1-c1cc(Nc2cc(CS(C)(=N)=O)ccn2)ncc1F` (stereo unspecified) are 0.98 °C and -2.98 °C.
For `Nc1ncnc2[nH]c(-c3ccccc3)nc12` the same measures were -1.11 °C and -2.07 °C.
With `CCN1C(=O)N(c2c(F)c(OC)cc(OC)c2F)Cc2cnc3[nH]c(CN4CCOCC4)cc3c21`, the ΔTm in test [1] was -1.4 °C; in test [2] it was -3.85 °C.
The corresponding values for `CC(C)(C)c1cnc(CSc2cnc(NC(=O)C3CCN(CC(=O)NCCOCCOCCOCCNc4cccc5c4C(=O)N(C4CCC(=O)NC4=O)C5=O)CC3)s2)o1` (stereo unspecified) are -1.66 °C and -1.74 °C.
`N[C@@H]1CCCC[C@H]1Oc1ccc2ncc(-c3cc4ccccc4o3)n2n1`: the figures for the ΔTm in test [1] and in test [2] were -0.47 °C and -0.16 °C, respectively.
For `CN(C)C(=O)Cn1cc(-c2ccc(-c3cncc4ccccc34)cc2)cn1` the same measures were -2.19 °C and 0.13 °C.
As for `COc1cc(-c2cc([C@H](O)C3CC3)n3ncnc(N)c23)ccc1CO`, the ΔTm in test [1] stood at 0.22 °C; in test [2] it was 0.24 °C.
Regarding `COc1cc(-c2cc3ncccc3c(O[C@H](C)[C@H]3CNC(=O)C3)n2)cc(OC)c1OC`, the ΔTm in test [1] was -1.66 °C and 1.15 °C; in test [2], 0.28 °C and -2.67 °C.
As to `Cc1ccc(-c2cn3nc(C(=O)NC4(c5ccc(F)cc5)CN(C)C4)c(C(C)C)c3c(=O)[nH]2)cc1C`, the ΔTm in test [1] is -24.1 °C; in test [2] it was 0.46 °C.
The corresponding values for `CN1CCN(c2ccc(Nc3ncc4cc5n(c4n3)C3(CCCCC3)CNC5=O)nc2)CC1` are -0.66 °C and -0.72 °C.
With `COc1cc(Oc2nc(-c3ccc(NC(=O)C4CCOC4)cc3)nn3c(C)nc(C)c23)cc(OC)c1OC` (stereo unspecified), the ΔTm in test [1] is -1.75 °C; in test [2] it was 0.42 °C.
The corresponding values for `COc1ccc(F)c(F)c1C(=O)c1cnc(NC2CCN(S(C)(=O)=O)CC2)nc1N` are 0.74 °C and -1.4 °C.
As to `Cc1cc(OC2CCS(=O)(=O)CC2)cc(C)c1-c1cccc(COc2ccc(CCC(=O)O)c(F)c2)c1`, the ΔTm in test [1] is -5.08 °C; in test [2], -3.73 °C.
As to `CCn1c(CNC(=O)c2nc(Cl)cnc2N)[n+](CC)c2ccc(C(=O)N(C)CCN(C)C)cc21`, the results for the ΔTm in test [1] and in test [2] were -0.61 °C and 0.2 °C, respectively.
Take `CCCCC(C)(O)C/C=C/[C@H]1[C@H](O)CC(=O)[C@@H]1CCCCCCC(=O)O` (stereo partly specified): the figures for the ΔTm in test [1] and in test [2] were -1.42 °C and -0.79 °C, respectively.
As for `COc1cc(-c2nn([C@H]3CC[C@H](N4CCN(C(C)=O)CC4)CC3)c3ncnc(N)c23)ccc1NC(=O)c1cc2ccccc2n1C`, the ΔTm is 0.13 °C in test [1] and -0.55 °C in test [2].
For `CSc1ccc(C[C@@H](C)C(=O)O)cc1Nc1nc(N2CC[C@H](N(C)C)C2)cc(C(F)F)c1C#N` the same measures were 0.52 °C and 0.57 °C.
The corresponding values for `O=C(Cc1ccccc1[N+](=O)[O-])Nc1ccc(-c2ccc(C(O)(C(F)(F)F)C(F)(F)F)cc2F)cc1` are -0.72 °C and 0.45 °C.
For `Cc1cc(S(=O)(=O)N2CC(C)(C)c3cc(-c4ccc(C(F)(F)F)cc4)ccc32)ccc1OCC(=O)O` the same measures were 0.64 °C and 0.9 °C.
With `Cc1nc2ccc(Cl)cc2c(-c2ccccc2)c1CC(=O)O`, the ΔTm was -0.84 °C in test [1] and 0.64 °C in test [2].
For `CNc1nc(Nc2ccc(C(=O)N3CCOCC3)cc2OC)ncc1Cl` the same measures were -0.71 °C and -2.04 °C.
For `CN(C)CC#Cc1ccc2[nH]c3c(c2c1)-c1nc(N)ncc1CCC3` the same measures were -1.33 °C and -0.98 °C.
Turning to `COc1cc(-c2cc3ncccc3c(OC[C@H]3CNC(=O)C3)n2)cc(OC)c1OC1CCOCC1`, the ΔTm in test [1] is -1.76 °C; in test [2], -2.27 °C.
The corresponding values for `CC(C=CC1=C(C)CCCC1(C)C)=CC=CC(C)=CC(=O)O` are -5.12 °C and -4.24 °C.
In the case of `Fc1ccc(Cl)cc1-c1nc(Nc2ccncc2)c2nccnc2n1`, the results for the ΔTm in test [1] and in test [2] were -2.28 °C and -1.86 °C, respectively.
In the case of `Cc1c(NC(=O)COc2ccc(Cl)cc2C(=O)c2cc(F)cc(C(F)(F)F)c2)ccc(C(=O)O)c1F`, the ΔTm was -0.11 °C and -0.42 °C in test [1]; 0.4 °C and 0.46 °C in test [2].
Take `C[C@@H]1CN(CC(=O)N2CC(C)(C)c3nc(CO)c(Cc4ccc(F)cc4)cc32)[C@@H](CN2CCOC[C@H]2C)CN1`: the ΔTm in test [1] was -1.96 °C; in test [2] it was -0.43 °C.
For the compound `Cc1cc(CN(CC(=O)Nc2ccc(Cl)cc2Cl)C2CCCCC2)ccc1OCC(=O)O`, the values for the ΔTm in test [1] and in test [2] were -1.17 °C and -0.29 °C, respectively.
For `CN(C1CCc2c(c3ccccc3n2CC(=O)O)C1)S(=O)(=O)c1ccc(F)cc1` (stereo unspecified) the same measures were -1.34 °C and -0.54 °C.
For `N#Cc1ccc(COc2ccc(Br)cc2CNCCO)cn1` the same measures were -0.82 °C and -0.53 °C.
Consider `O=C1CCCN1CCNc1nc(Nc2ccc(Cl)c(Cl)c2)ncc1C(F)(F)F`, for which the ΔTm in test [1] is -2.43 °C; in test [2] it was -1.81 °C.

Usually ΔTm stands for the change in melting temperature against a reference sample.
